In PubChem BioAssay (NCI):
The panel holds about 83,000 compounds, 20% with a hit somewhere; the sample as a whole holds those more often.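 Cells were grown in 96-well plates and exposed to the test compound at a single concentration for 48 hours; results are reported as percent growth, with values below 10 considered active.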 Unmarked numbers belong to inactive results. Active and inactive are the calls of the source.

How the values were obtained:
Test in all cases: NCI-60 one-dose screen, 48 h (100 = growth as untreated, 0 = no growth, -100 = all killed)
Conditions in all cases: 10 µM unless noted
SK-MEL-2 melanoma = test system: SK-MEL-2 melanoma
EKVX NSCLC = test system: EKVX NSCLC
SN12C renal = test system: SN12C renal
UO-31 renal = test system: UO-31 renal
TK-10 renal = test system: TK-10 renal
ACHN renal = test system: ACHN renal
A498 renal = test system: A498 renal
CCRF-CEM leukemia = test system: CCRF-CEM leukemia
MOLT-4 leukemia = test system: MOLT-4 leukemia
SR leukemia = test system: SR leukemia
RPMI-8226 leukemia = test system: RPMI-8226 leukemia
OVCAR-8 ovarian = test system: OVCAR-8 ovarian
OVCAR-5 ovarian = test system: OVCAR-5 ovarian
OVCAR-4 ovarian = test system: OVCAR-4 ovarian
SK-OV-3 ovarian = test system: SK-OV-3 ovarian
IGROV1 ovarian = test system: IGROV1 ovarian
OVCAR-3 ovarian = test system: OVCAR-3 ovarian
HS 578T breast = test system: HS 578T breast
NCI/ADR-RES ovarian = test system: NCI/ADR-RES ovarian
CAKI-1 renal = test system: CAKI-1 renal

Row | Structure (SMILES) | growth (SK-MEL-2 melanoma) | growth (EKVX NSCLC) | growth (SN12C renal) | growth (UO-31 renal) | growth (TK-10 renal) | growth (ACHN renal) | growth (A498 renal) | growth (CCRF-CEM leukemia) | growth (MOLT-4 leukemia) | growth (SR leukemia) | growth (RPMI-8226 leukemia) | growth (OVCAR-8 ovarian) | growth (OVCAR-5 ovarian) | growth (OVCAR-4 ovarian) | growth (SK-OV-3 ovarian) | growth (IGROV1 ovarian) | growth (OVCAR-3 ovarian) | growth (HS 578T breast) | growth (NCI/ADR-RES ovarian) | growth (CAKI-1 renal)
1 | CCn1c2ccccc2c2cc(-n3nncc3-c3ccccc3)ccc21 | 68.2% | 45.5% | 25.4% | 36.8% | 90.5% | 29.2% | -0.537% (active) | 19.5% | 12.7% | 10.4% | 19.8% | 27% | 35.4% | 43% | 42.4% | 16.2% | 4.2% (active) | 19.3% | 6.13% (active) | –
2 | COc1ccc2c(c1)c(CC(=O)[Se]CC#N)c(C)n2C(=O)c1ccc(Cl)cc1 | 39.3% | -2.11% (active) | 74% | -3.23% (active) | -5.49% (active) | 12% | – | 8.66% (active) | 10.8% | 3.49% (active) | 20.5% | 6.34% (active) | -13.6% (active) | 27.7% | 34% | -14.3% (active) | 13.9% | 28.3% | – | –
3 | CN(C)CCNC(=O)c1ccc(-c2nc3ccc4[nH]ncc4c3c3c2COCC3)cc1 | -69.7% (active) | 33.1% | 5.07% (active) | 82.9% | 44% | 69.4% | -60.4% (active) | – | -9.13% (active) | -25.1% (active) | 44.3% | 11% | 27.5% | 2.78% (active) | 14% | 0.798% (active) | -6.74% (active) | -19.6% (active) | 92.2% | –
4 | CCOc1ccccc1NC1=C(Cl)C(=O)c2nc(C)ccc2C1=O | -15.7% (active) | -2.24% (active) | -51% (active) | -93% (active) | 124% | -99.1% (active) | 78.8% | -6.33% (active) | -24.9% (active) | -12.8% (active) | -35.1% (active) | 0.93% (active) | 40.8% | -92% (active) | 85.3% | -57.5% (active) | -98.9% (active) | 1.05% (active) | -9.58% (active) | –
5 | COc1ccccc1-n1cc(C#N)c(N)c1C(=O)c1ccc(Cl)cc1 | 78.4% | 86.9% | 90% | 77.4% | 107% | 93% | 57% | 76.3% | 64.2% | 23.5% | 88.3% | 96.7% | 109% | 98.2% | 101% | 78% | 63.7% | 74.6% | 41.1% | –
6 | C=CCn1c(SCC(=O)Nc2ccc(C(=O)/C=C/c3ccc(Br)cc3)cc2)nnc1-c1c[nH]c2ccccc12 | 93.4% | 82.2% | 81.1% | 59.7% | 95.9% | 87.8% | 88.9% | 83% | 66.3% | 70.3% | 3.64% (active) | 81.2% | 99.4% | 74.7% | 91.8% | 76.4% | 86.9% | 89.9% | 101% | –
7 | NC(N)=Nc1ccc(Oc2cccc(NC(N)=Nc3ccc(Br)cc3)c2)cn1 | 84.3% | 62% | 20.6% | 85% | 69.1% | 95.5% | 64.3% | 58.5% | – | 34.5% | 51.4% | 68.1% | 66.7% | 71% | 73.6% | 37.9% | 64.9% | 44.2% | 100% | –
8 | O=C(NNc1nc2cc(F)c(F)cc2n2cccc12)c1cnccn1 | 46.2% | 17% | 39% | 23.3% | 49.3% | 17.6% | 43.6% | 14.4% | 7.98% (active) | 15.3% | 30.5% | 16.6% | 41.2% | 20.3% | 30.5% | 19.5% | 35.6% | 75.5% | 2.66% (active) | –
9 | N#Cc1cccc(CN2CCC3=C(C2)C(=O)N(Cc2ccc(Cl)cc2)C2=NCCN23)c1 | 39.5% | 26.8% | 23.9% | 35.5% | 52.3% | 33.2% | 15% | 33.1% | 53.2% | 32.9% | 17% | 20.2% | 38.6% | 20.4% | 27.8% | 54.4% | 23.4% | 45.5% | 13.5% | –
10 | O=C(NCc1ncc[nH]1)c1ccc(-c2nc3ccc4[nH]ncc4c3c3c2CCCC3)cc1 | -32.6% (active) | 47.9% | 10.5% | 51.6% | -2.79% (active) | 42% | – | – | -23.5% (active) | -52.6% (active) | 45% | 16.1% | 62.1% | 14.5% | -16.8% (active) | 3.6% (active) | 3.38% (active) | -12.8% (active) | 90.2% | –
11 | COc1ccc(NC2=C(Cl)C(=O)c3nc(C)ccc3C2=O)cc1OC | 100% | 50.8% | 90.5% | 100% | 149% | 95% | 82.6% | 15.3% | 69.8% | 0.922% (active) | 47.3% | 92.6% | 105% | 71.4% | 91.8% | 19.6% | 13.2% | 119% | 94.7% | –
12 | COc1c(N2CC3CCCNC3C2)c(F)cc2c(=O)c(C(=O)N/N=C/c3ccc(Br)cc3)cn(C3CC3)c12 (stereo not given) | 100% | 90.4% | 78.8% | 60.5% | 121% | 89.2% | 74.3% | 55.3% | 54.9% | -28.1% (active) | 65.8% | 90.3% | 92.8% | 90.1% | 99.6% | 75.2% | 81.7% | 88.4% | 90.1% | –
13 | CN1CCN(c2ccc(/C=N/n3cnc4oc(-c5ccccc5)cc4c3=N)cc2)CC1 | 103% | – | 66% | 63.7% | 119% | 70.1% | 81.4% | 44.8% | 44.4% | 36.6% | 87.9% | 96.1% | 76.2% | 83.1% | 71.3% | 36.7% | 90.2% | 63.8% | 81.3% | 72.5%
14 | Cn1ccnc1C(=O)/C=C/c1ccc(CNC(=O)c2ccc(S(F)(F)(F)(F)F)cc2)cc1 | 92.9% | 40% | 25.6% | 34.7% | 91.1% | – | 73.5% | 2.63% (active) | – | 4.16% (active) | -10.9% (active) | 26.4% | 22.4% | 35.6% | 66.8% | 16.7% | 16.8% | 23% | – | 47%
15 | Cc1ccc(-n2cc(/C=C/C(=O)c3ccc(O)cc3)c(-c3ccc(S(C)(=O)=O)cc3)n2)cc1 | 101% | – | 63.5% | 76.4% | 117% | 67.7% | 99.2% | 48.8% | 34.8% | 55.1% | 47.9% | 87.5% | 95.7% | 98.7% | 94.9% | 47.7% | 22.7% | – | 33.6% | 73.4%
16 | C#C[C@]1(O)CC[C@H]2[C@@H]3CC=C4c5sc(-c6ccc(C)cc6)nc5CC[C@]4(C)[C@H]3CC[C@@]21C | -2.55% (active) | – | 59% | -7.05% (active) | 77.4% | 21.5% | 113% | 6.48% (active) | -2.14% (active) | 0.0897% (active) | -27.4% (active) | 58.4% | 93.5% | 65.3% | -7.23% (active) | 49.3% | 62% | -26.9% (active) | 56.6% | 8.16% (active)
